Among the test systems are NCI-H23 lung; NCI-H226 lung; NCI-H322M lung; HOP-62 NSCLC; NCI-H460 lung; HOP-92 NSCLC; NCI-H522 lung; A549/ATCC NSCLC; 786-0 renal; COLO 205 colon; DU-145 prostate; K-562 leukemia; MALME-3M melanoma; MDA-MB-231 breast; RXF 393 renal; SF-268 CNS; SF-295 CNS; SF-539 CNS; UACC-257 melanoma; M14 melanoma.
What all share (experiment): NCI-60 one-dose screen, 48 h (100 = growth as untreated, 0 = no growth, -100 = all killed)
Common to all, as to settings: 10 µM unless noted

The panel holds about 83,000 compounds, 20% with a hit somewhere; the sample as a whole holds those more often.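 96-well plates, one dose, 48 hours. Percent growth reported; active if below 10.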 Unmarked numbers belong to inactive results. Calls of active or inactive are those of the source.

Consider `NC(N)=Nc1nc2ccccc2o1`, for which the growth in the assay with NCI-H23 lung is 108%; with NCI-H226 lung, 107%; in the assay with NCI-H322M lung, 106%; with HOP-62 NSCLC, 88.4%; with NCI-H460 lung, 99.8%; with HOP-92 NSCLC it was -9.02% (active). Further, the growth in the assay with NCI-H522 lung is 107%; in the assay with A549/ATCC NSCLC it was 109%; in the assay with 786-0 renal, 109%; in the assay on COLO 205 colon, 138%; in the assay with DU-145 prostate, 89.3%; in the assay on K-562 leukemia, 104%. Besides, the growth with MALME-3M melanoma was 119%; in the assay with MDA-MB-231 breast, 103%; in the assay on RXF 393 renal, 114%; with SF-268 CNS, 88.4%; in the assay with SF-295 CNS, 112%; with SF-539 CNS, 96.2%. Moreover, the growth was 121% with UACC-257 melanoma and 80% with M14 melanoma.
With `COc1ccc(Nc2[nH]n3c(=O)cc(C)nc3c2C(N)=O)c(OC)c1`, the growth in the assay on NCI-H23 lung was 100%; in the assay with NCI-H226 lung it was 97.4%; with NCI-H322M lung it was 96%; with HOP-62 NSCLC, 85.9%; in the assay with NCI-H460 lung it was 105%; in the assay with HOP-92 NSCLC it was 73.1%. The growth with NCI-H522 lung is 84.9%; with A549/ATCC NSCLC, 89.5%; with 786-0 renal, 99.1%; in the assay with COLO 205 colon it was 102%; with DU-145 prostate it was 112%; in the assay with K-562 leukemia, 101%. The growth in the assay with MALME-3M melanoma is 126%; in the assay with MDA-MB-231 breast it was 84.9%; in the assay on RXF 393 renal, 98.1%; in the assay on SF-268 CNS, 97.8%; in the assay with SF-295 CNS, 102%; with SF-539 CNS, 91.2%. In addition, the growth was 85.1% in the assay with UACC-257 melanoma and 106% in the assay with M14 melanoma.
As for `C=C1CCC2C3(C)COC(c4ccc(N(C)C)cc4)OC3CCC2(C)C1C/C=C1/C(=O)OCC1O` (stereo not given), the growth in the assay with NCI-H23 lung was 66.4%; with NCI-H226 lung, 109%; with NCI-H322M lung, 83.1%; with HOP-62 NSCLC it was 108%; in the assay with NCI-H460 lung, 74.2%; with HOP-92 NSCLC, 68.9%. For the same compound, the growth with NCI-H522 lung is 74.2%; in the assay with A549/ATCC NSCLC, 52%; with 786-0 renal, 96%; with COLO 205 colon, 19.5%; in the assay with DU-145 prostate, 7.35% (active); with K-562 leukemia, 44%. In addition, the growth in the assay with MALME-3M melanoma was 105%; with MDA-MB-231 breast, 85.4%; with RXF 393 renal it was 1.3% (active); in the assay with SF-268 CNS it was 74.9%; in the assay on SF-295 CNS, 95.6%; with SF-539 CNS, 99.2%. The growth with UACC-257 melanoma was 49.5%; in the assay on M14 melanoma, 71.7%.
Consider `O=[N+]([O-])c1ccc(C(c2ccccc2)c2ccccc2)cc1`, for which the growth in the assay on NCI-H23 lung is 89.6%; in the assay with NCI-H226 lung, 100%; in the assay on NCI-H322M lung, 78%; with HOP-62 NSCLC it was 102%; in the assay with NCI-H460 lung, 94%; in the assay with HOP-92 NSCLC it was 85.9%. The growth with NCI-H522 lung is 87%; with A549/ATCC NSCLC, 91.5%; with 786-0 renal, 99.4%; in the assay with COLO 205 colon, 92.6%; with DU-145 prostate, 105%; in the assay on K-562 leukemia, 91.9%. Also, the growth was 107% with MALME-3M melanoma; 86.3% in the assay on MDA-MB-231 breast; 100% with RXF 393 renal; 98.7% in the assay on SF-268 CNS; 88.7% in the assay with SF-295 CNS; 104% with SF-539 CNS. Also, the growth in the assay on UACC-257 melanoma was 96.9%; with M14 melanoma, 105%.
In the case of `CCOC(=O)C1C(=O)C=C(c2ccc(OC)cc2)CC1c1sc(N(C)Cc2ccccc2)nc1Cl` (stereo not given), the growth is 77.7% in the assay with NCI-H23 lung; 82.6% with NCI-H226 lung; 76.1% in the assay with NCI-H322M lung; 81.6% in the assay on HOP-62 NSCLC; 82.8% in the assay on NCI-H460 lung; 29.8% in the assay with HOP-92 NSCLC. For the same compound, the growth is 68.7% in the assay on NCI-H522 lung; 82% in the assay on A549/ATCC NSCLC; 84.6% in the assay on 786-0 renal; 108% in the assay on COLO 205 colon; 91.5% with DU-145 prostate; 68.4% in the assay with K-562 leukemia. For the same compound, the growth in the assay with MALME-3M melanoma was 93.4%; with MDA-MB-231 breast it was 68.3%; in the assay with RXF 393 renal, 93.9%; with SF-268 CNS, 74.4%; with SF-295 CNS it was 83.6%; in the assay on SF-539 CNS, 84.7%. Moreover, the growth with UACC-257 melanoma is 91.2%; with M14 melanoma, 87.6%.
As to `COc1cccc(CC(C)=C(c2ccc(OCCN(C)C)cc2)c2ccc(OCCN(C)C)cc2)c1`, the growth with NCI-H23 lung is 70%; in the assay with NCI-H226 lung, 31.3%; in the assay with NCI-H322M lung, 1.04% (active); with HOP-62 NSCLC, 3.07% (active); in the assay on NCI-H460 lung, -64.9% (active); in the assay on HOP-92 NSCLC it was 10.2%. Moreover, the growth is -39.8% (active) in the assay with NCI-H522 lung; -21.7% (active) with A549/ATCC NSCLC; -91% (active) with 786-0 renal; -70.5% (active) in the assay with COLO 205 colon; 22.1% in the assay with DU-145 prostate; -61.4% (active) in the assay on K-562 leukemia. For the same compound, the growth in the assay on MALME-3M melanoma is -93% (active); in the assay on MDA-MB-231 breast it was -75.4% (active); in the assay with RXF 393 renal it was -62.6% (active); in the assay on SF-268 CNS it was -32.9% (active); with SF-295 CNS, 22.8%; with SF-539 CNS, -93.1% (active). Moreover, the growth was -74.5% (active) in the assay with UACC-257 melanoma and -80.5% (active) with M14 melanoma.
`CC12CCCC(CC(=O)c3[nH]c4ccccc4c31)C2` (stereo not given): the growth was 33.5% in the assay with NCI-H23 lung; 60.8% in the assay with NCI-H226 lung; 35.7% in the assay with NCI-H322M lung; 28.2% in the assay on HOP-62 NSCLC; 7.52% (active) with NCI-H460 lung; 47% with HOP-92 NSCLC. Moreover, the growth with NCI-H522 lung was 2.33% (active); in the assay on A549/ATCC NSCLC, 27.7%; with 786-0 renal it was 41.4%; with COLO 205 colon, 7.12% (active); in the assay with DU-145 prostate it was -15.6% (active); in the assay with K-562 leukemia, 11.2%. Besides, the growth with MALME-3M melanoma was 36.4%; in the assay on MDA-MB-231 breast it was 37.9%; in the assay with RXF 393 renal, -21.7% (active); in the assay on SF-268 CNS it was 63.7%; in the assay with SF-295 CNS, 15.1%; with SF-539 CNS it was -19.1% (active). The growth in the assay on UACC-257 melanoma is 66.1%; in the assay with M14 melanoma, 3.66% (active).
